Measurements: PubChem BioAssay AID1159580 (chemical genetic matrix, 2015)
Screen size: about 5,500 compounds; about 2,000 (36%) were called active. Another 18% or so got no clear call; they are omitted. Rule as the data show it: active = normalized growth mostly below about 0.91 (no sharp cut-off); inconclusive = no clear call, values can overlap the other calls; inactive = mostly above about 0.92. The list shows a part of the results.

Assay: chemical genetic growth profiling, strain panel (AID 1159580);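 also: tested at 20 µM; growth read once vehicle control cultures reached saturation at 30 °C; 1 = growth at the plate median or of vehicle wells; lower values mean less growth of the strain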
Settings: growth OD
[1] = S. cerevisiae deletion strains, locus YDL101C, strain DUN1, hits give low values
[2] = S. cerevisiae deletion strains, locus YHR030C, strain SLT2, hits give low values
[3] = S. cerevisiae deletion strains, locus YAL013W, strain DEP1, hits give low values
[4] = S. cerevisiae deletion strains, locus YBR229C, strain ROT2, hits give low values
[5] = S. cerevisiae deletion strains, locus YDL134C, strain PPH21, hits give low values
[6] = S. cerevisiae deletion strains, locus YDR150W, strain NUM1, hits give low values
[7] = S. cerevisiae deletion strains, locus YEL061C, strain CIN8, hits give low values
[8] = S. cerevisiae deletion strains, locus YGR078C, strain PAC10, hits give low values
[9] = S. cerevisiae deletion strains, locus YHR087W, strain rtc3, hits give low values
[10] = S. cerevisiae deletion strains, locus YJR043C, strain POL32, hits give low values
[11] = S. cerevisiae deletion strains, locus YJR075W, strain HOC1, hits give low values
[12] = S. cerevisiae deletion strains, locus YKL190W, strain CNB1, hits give low values
[13] = S. cerevisiae deletion strains, locus YLR039C, strain RIC1, hits give low values
[14] = S. cerevisiae deletion strains, locus YLR058C, strain SHM2 (second series), hits give low values
[15] = S. cerevisiae deletion strains, locus YLR085C, strain ARP6, hits give low values
[16] = S. cerevisiae deletion strains, locus YLR262C, strain YPT6, hits give low values
[17] = S. cerevisiae deletion strains, locus YML094W, strain GIM5, hits give low values
[18] = S. cerevisiae deletion strains, locus YMR219W, strain ESC1, hits give low values
[19] = S. cerevisiae deletion strains, locus YMR263W, strain SAP30, hits give low values
[20] = S. cerevisiae deletion strains, locus YNL153C, strain GIM3, hits give low values
[21] = S. cerevisiae deletion strains, locus YNL298W, strain CLA4 (second series), hits give low values
[22] = S. cerevisiae deletion strains, locus YNL322C, strain KRE1, hits give low values
[23] = S. cerevisiae deletion strains, locus YNR030W, strain Alg12, hits give low values
[24] = S. cerevisiae deletion strains, locus YPL055C, strain LGE1, hits give low values
[25] = S. cerevisiae deletion strains, locus YPL241C, strain CIN2, hits give low values
[26] = S. cerevisiae deletion strains, locus YPR135W, strain CTF4, hits give low values
[27] = S. cerevisiae strains, strain wild type, hits give low values

Measured: normalized growth

Cc1c(S(=O)(=O)Nc2cccc([N+](=O)[O-])c2)sc2ccc(Cl)cc12
inactive: S. cerevisiae deletion strains, locus YAR019C, strain CDC15, hits give low values 0.965 | S. cerevisiae deletion strains, locus YBL105C, strain PKC1, hits give low values 0.973 | S. cerevisiae deletion strains, locus YBR135W, strain CKS1, hits give low values 0.968 | S. cerevisiae deletion strains, locus YBR136W, strain MEC1, hits give low values 0.973 | S. cerevisiae deletion strains, locus YBR160W, strain CDC28, hits give low values 0.967 | S. cerevisiae deletion strains, locus YDL017W, strain CDC7, hits give low values 0.972 | S. cerevisiae deletion strains, locus YDL028C, strain MPS1, hits give low values 0.979 | [1] 0.963 | S. cerevisiae deletion strains, locus YDL108W, strain KIN28, hits give low values 0.981 | S. cerevisiae deletion strains, locus YDL132W, strain cdc53, hits give low values 0.955 | S. cerevisiae deletion strains, locus YDL214C, strain PRR2, hits give low values 0.991 | S. cerevisiae deletion strains, locus YDR052C, strain DBF4, hits give low values 0.958 | S. cerevisiae deletion strains, locus YDR054C, strain cdc34, hits give low values 0.969 | S. cerevisiae deletion strains, locus YDR226W, strain ADK1, hits give low values 0.966 | S. cerevisiae deletion strains, locus YDR477W, strain SNF1, hits give low values 0.979 | S. cerevisiae deletion strains, locus YER123W, strain YCK3, hits give low values 1.01 | S. cerevisiae deletion strains, locus YER133W, strain GLC7, hits give low values 0.982 | S. cerevisiae deletion strains, locus YFL009W, strain cdc4, hits give low values 0.97 | S. cerevisiae deletion strains, locus YFL029C, strain CAK1, hits give low values 0.97 | S. cerevisiae deletion strains, locus YFR003C, strain YPI1, hits give low values 0.98 | S. cerevisiae deletion strains, locus YFR019W, strain FAB1, hits give low values 0.975 | S. cerevisiae deletion strains, locus YFR028C, strain CDC14, hits give low values 0.973 | S. cerevisiae deletion strains, locus YGR040W, strain KSS1, hits give low values 0.96 | S. cerevisiae deletion strains, locus YGR052W, strain FMP48, hits give low values 1.09 | S. cerevisiae deletion strains, locus YGR092W, strain DBF2, hits give low values 0.932 | S. cerevisiae deletion strains, locus YHR079C, strain IRE1, hits give low values 0.913 | S. cerevisiae deletion strains, locus YHR082C, strain KSP1, hits give low values 1.01 | S. cerevisiae deletion strains, locus YHR205W, strain SCH9, hits give low values 0.986 | S. cerevisiae deletion strains, locus YIL147C, strain SLN1, hits give low values 0.976 | S. cerevisiae deletion strains, locus YJL095W, strain BCK1, hits give low values 0.979 | S. cerevisiae deletion strains, locus YJL128C, strain PBS2, hits give low values 0.963 | S. cerevisiae deletion strains, locus YJL157C, strain FAR1, hits give low values 1.01 | S. cerevisiae deletion strains, locus YJR016C, strain ILV3, hits give low values 0.969 | S. cerevisiae deletion strains, locus YJR066W, strain TOR1 (second series), hits give low values 0.999 | S. cerevisiae deletion strains, locus YJR066W, strain TOR1, hits give low values 1.03 | S. cerevisiae deletion strains, locus YKL048C, strain ELM1, hits give low values 0.967 | S. cerevisiae deletion strains, locus YKL067W, strain YNK1, hits give low values 0.99 | S. cerevisiae deletion strains, locus YKL101W, strain HSL1, hits give low values 0.981 | S. cerevisiae deletion strains, locus YKL193C, strain SDS22, hits give low values 0.971 | S. cerevisiae deletion strains, locus YKL203C, strain TOR2, hits give low values 1 | S. cerevisiae deletion strains, locus YLR113W, strain HOG1, hits give low values 0.878 | S. cerevisiae deletion strains, locus YLR133W, strain CKI1, hits give low values 0.989 | S. cerevisiae deletion strains, locus YLR403W, strain SFP1, hits give low values 0.954 | S. cerevisiae deletion strains, locus YML070W, strain DAK1, hits give low values 0.974 | S. cerevisiae deletion strains, locus YMR001C, strain CDC5, hits give low values 0.974 | S. cerevisiae deletion strains, locus YMR205C, strain PFK2 (second series), hits give low values 0.992 | S. cerevisiae deletion strains, locus YMR277W, strain FCP1, hits give low values 0.989 | S. cerevisiae deletion strains, locus YNL006W, strain LST8, hits give low values 0.966 | S. cerevisiae deletion strains, locus YNL020C, strain ARK1, hits give low values 0.972 | S. cerevisiae deletion strains, locus YNL161W, strain CBK1, hits give low values 0.971 | S. cerevisiae deletion strains, locus YNL183C, strain NPR1, hits give low values 0.926 | S. cerevisiae deletion strains, locus YNL207W, strain RIO2, hits give low values 0.983 | S. cerevisiae deletion strains, locus YNL222W, strain SSU72, hits give low values 0.966 | S. cerevisiae deletion strains, locus YNL307C, strain MCK1 (second series), hits give low values 0.988 | S. cerevisiae deletion strains, locus YOL078W, strain AVO1, hits give low values 0.975 | S. cerevisiae deletion strains, locus YOL136C, strain PFK27, hits give low values 0.968 | S. cerevisiae deletion strains, locus YOR061W, strain CKA2, hits give low values 0.966 | S. cerevisiae deletion strains, locus YOR119C, strain RIO1, hits give low values 1.08 | S. cerevisiae deletion strains, locus YOR231W, strain MKK1, hits give low values 0.955 | S. cerevisiae deletion strains, locus YOR329C, strain SCD5, hits give low values 0.971 | S. cerevisiae deletion strains, locus YPL031C, strain PHO85, hits give low values 0.985 | S. cerevisiae deletion strains, locus YPL153C, strain RAD53, hits give low values 0.962 | S. cerevisiae deletion strains, locus YPL204W, strain HRR25, hits give low values 0.964 | S. cerevisiae deletion strains, locus YPL209C, strain IPL1, hits give low values 0.973 | S. cerevisiae deletion strains, locus YPL256C, strain CLN2, hits give low values 0.926 | S. cerevisiae deletion strains, locus YPR025C, strain CCL1, hits give low values 0.97 | S. cerevisiae deletion strains, locus YPR106W, strain ISR1, hits give low values 0.971 | S. cerevisiae deletion strains, locus YPR111W, strain DBF20, hits give low values 0.965 | S. cerevisiae deletion strains, strain NNK1, hits give low values 0.951 | S. cerevisiae deletion strains, strain TSCII, hits give low values 0.964
active: [2] 0.752

FC(F)(F)Oc1ccccc1-c1nnc(-c2ccc(Cl)cc2)o1
inactive: [3] 0.946 | [4] 0.968 | [1] 0.971 | [5] 0.963 | [6] 0.912 | [7] 0.931 | [8] 0.934 | [9] 0.924 | S. cerevisiae deletion strains, locus YJL187C, strain SWE1, hits give low values 0.957 | [10] 0.975 | [13] 0.874 | [14] 0.95 | [16] 0.963 | [17] 0.878 | [18] 0.966 | [19] 0.948 | [20] 0.976 | [21] 0.872 | [22] 0.944 | S. cerevisiae deletion strains, locus YOL006C, strain TOP1, hits give low values 0.767 | [24] 0.851 | [26] 0.73 | [27] 0.94
active: [2] 0.442 | [11] 0.87 | [12] 0.9 | [15] 0.68 | [23] 0.837 | [25] 0.852

Cc1nn(-c2ccccc2)nc1-c1nnc(-c2ccc(Cl)cc2)o1
inactive: [3] 1.02 | [4] 1.01 | S. cerevisiae deletion strains, locus YCL061C, strain MRC1, hits give low values 0.986 | [1] 0.995 | [5] 1 | [6] 1 | [7] 1.01 | [8] 0.993 | S. cerevisiae deletion strains, locus YGR229C, strain SMI1, hits give low values 1.01 | [2] 1.03 | [9] 1.04 | [10] 1.02 | [11] 1 | [12] 1.01 | [13] 1.04 | [14] 1.02 | [15] 1.03 | [16] 1.03 | [17] 1.04 | [18] 0.998 | [19] 1.05 | S. cerevisiae deletion strains, locus YMR307W, strain GAS1, hits give low values 1.07 | [20] 1 | [21] 1.01 | [22] 0.988 | [23] 1.03 | [24] 1.01 | [25] 1 | [26] 0.98 | [27] 1.01
